Rows were chosen to be rich in hits. Some 0.78% of all compounds tested hit in one or more screens of this group.
RGS4-Gao reg – modulators of RGS4 binding to Galphao, primary screen, biochemical, multiplexed bead flow cytometry | AID 1415, 2008 | 220,000 tested, 0.33% active | actives lie on both sides | binding response (% of control), % at 10 µM; in the data active = binding response below about 49% or above about 150%; inactive = in between;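 note: fluorescent Galphao activated with aluminum fluoride binding bead-coupled RGS4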
RGS16-Gao HTS – modulators of RGS16 binding to Galphao, primary screen, biochemical, human proteins, multiplexed bead flow cytometry; Regulator of G-protein signaling 16 (Homo sapiens) + Guanine nucleotide-binding protein …; bead-based flow cytometry RGS16-Galphao binding, fluorescence; actives lie on both sides; binding response (% of control), % at 10 µM; 220,000 tested, 0.38% active;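 note: Galphao activated by GDP with aluminum fluoride before binding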
Target sequence (O15492 whole entry, looked up): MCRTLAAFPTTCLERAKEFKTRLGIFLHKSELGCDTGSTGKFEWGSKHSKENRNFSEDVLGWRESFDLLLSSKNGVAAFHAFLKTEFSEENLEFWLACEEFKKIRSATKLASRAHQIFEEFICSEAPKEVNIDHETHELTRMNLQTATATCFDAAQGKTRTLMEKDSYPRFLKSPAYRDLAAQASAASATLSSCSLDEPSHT
Target sequence (P09471 whole entry, looked up): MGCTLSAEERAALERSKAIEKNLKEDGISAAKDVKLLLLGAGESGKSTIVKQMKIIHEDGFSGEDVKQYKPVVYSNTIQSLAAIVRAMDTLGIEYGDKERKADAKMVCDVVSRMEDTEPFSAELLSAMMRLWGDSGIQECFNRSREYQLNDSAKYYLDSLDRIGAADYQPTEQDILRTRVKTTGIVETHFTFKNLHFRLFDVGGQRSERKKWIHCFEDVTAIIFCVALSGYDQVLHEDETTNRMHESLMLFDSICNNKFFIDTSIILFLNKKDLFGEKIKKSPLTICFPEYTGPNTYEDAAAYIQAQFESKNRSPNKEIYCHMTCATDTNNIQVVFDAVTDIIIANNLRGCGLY
RGS8-Gao – RGS8-Galphao binding modulators, primary screen, biochemical, multiplexed bead flow cytometry; Guanine nucleotide-binding protein G(o) subunit alpha (Homo sapiens), P09471; actives lie on both sides; response (percent of control binding), % at 10 µM; 220,000 tested, 0.34% active; AID 1423, 2008; in the data active = response below about 60% or above about 140%; inactive = in between;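 note: Galphao activated as the GDP aluminium fluoride complex binding bead-coupled RGS8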
RGS7-Gao – RGS7-Galphao binding modulators, primary screen, biochemical, multiplexed bead flow cytometry. Guanine nucleotide-binding protein G(o) subunit alpha (Homo sapiens), P09471. actives lie on both sides. 220,000 tested, 0.35% active. AID 1439, 2008. binding response (% of control), % at 10 µM; in the data active = binding response below about 49% or above about 150%; inconclusive = no clear call, values can overlap the other calls; inactive = in between;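 note: fluorescent Galphao held in activated GDP-AlF4 state binding bead-coupled RGS7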
RGS4-Gao HTS – modulators of RGS–Galpha-o binding, primary screen, biochemical, multiplexed beads, flow cytometry, RGS4/7/8/16/19 | shares compounds with RGS16-Gao HTS | multiplexed bead flow cytometry | RGS4–Galpha-o binding response, % at 10 µM | 1,600 tested, 99% active | AID 1504, 2009;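 note: fluorescently labeled Galpha-o bound to GDP with aluminium fluoride binding biotinylated RGS beads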
Avidin counter – disruption of biotin probe capture by avidin, counter-screen for RGS protein interaction modulators, biochemical, flow cytometry, bead-based. shares compounds with RGS16-Gao HTS. streptavidin beads, fluorescein-biotin binding. inhibition, % at 10 µM. 1,700 tested, under 10 active. AID 1783, 2009;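 active = inhibition above 50%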;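 note: median green fluorescence of gated singlet beads compared with DMSO control wells; 0% = DMSO wells and 100% = complete loss of bead fluorescence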
RGS8-Gao single – RGS8-Galphao binding modulators, confirmation, biochemical, multiplexed bead flow cytometry, single concentration; shares compounds with RGS16-Gao HTS; bead-based flow cytometry RGS8-Galphao binding, fluorescence; actives lie on both sides; binding response (% of control), % at 10 µM; 1,700 tested, 3% active; AID 1836, 2009; in the data active = binding response below about 72% or above about 130%; inactive = in between;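 note: Galphao activated as GDP AlF4 complex before binding bead RGS8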
RGS7-Gao confirm – RGS7-Galphao binding modulators, confirmation, biochemical, multiplexed bead flow cytometry, single concentration. shares compounds with RGS16-Gao HTS. bead-based flow cytometry RGS7-Galphao binding; actives lie on both sides. response (percent of control binding), % at 10 µM. 1,700 tested, 7.8% active. AID 1837, 2009; in the data active = response below about 75% or above about 130%; inactive = in between;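 note: fluorescent Galphao activated with GDP and aluminum fluoride binding bead-coupled RGS7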
RGS16-Gao conf – modulators of RGS16-Galphao protein binding, confirmation, biochemical, single concentration, multiplexed bead flow cytometry; 1,700 tested, 4% active; shares compounds with RGS16-Gao HTS; response (% of control binding), % at 10 µM; bead-based flow cytometry; actives lie on both sides; in the data active = response below about 74% or above about 130%; inactive = in between;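 note: Galphao activated as the GDP aluminium fluoride complex binding bead-coupled RGS16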
RGS4-Gao single – modulators of RGS4-Galphao protein binding, confirmation, biochemical, single concentration, multiplexed bead flow cytometry | actives lie on both sides | binding response (% of control), % at 10 µM | 1,700 tested, 4% active | shares compounds with RGS16-Gao HTS | AID 1840, 2009; in the data active = binding response below about 74% or above about 130%; inactive = in between
RGS19-Gao conf – regulators of RGS19-Galphao binding, confirmation, biochemical, single point, multiplexed bead flow cytometry. response (percent of control binding), % at 10 µM. shares compounds with RGS16-Gao HTS. AID 1841, 2009. 1,700 tested, 5% active. bead-based flow cytometry RGS19-Galphao binding; actives lie on both sides; in the data active = response below about 50% or above about 160%; inactive = in between;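 note: 100% = no compound control and 0% = blank background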
An asterisk follows results filed as active; i = inactive; ? = inconclusive; nt = no result shown; [ ] = dose if it differs, or a comment. Unless noted, the rule behind the calls is not given here.

SMILES	RGS4-Gao reg	RGS16-Gao HTS	RGS8-Gao	RGS7-Gao	Avidin counter	RGS8-Gao single	RGS7-Gao confirm	RGS16-Gao conf	RGS4-Gao single	RGS19-Gao conf	others
CSc1nc(N)nc(C2CC2)n1	95.9	96.8	65.8	?	-1.8	98.7	93.6	96.0	99.7	105.9
NS(=O)(=O)c1ccc(S(=O)(=O)N2CCCC2)cc1	101.6	88.6	97.0	104.4	nt	nt	nt	nt	nt	nt
C=C(C)CCC1(C)NC(=O)N(c2ccccc2)N1 (stereo not drawn)	41.3*	52.0	78.8	?	-0.5	96.9	95.3	96.3	96.1	93.3
COc1nc(N2CCOCC2)nc(C)c1[N+](=O)[O-]	91.8	113.5	99.1	87.8	nt	nt	nt	nt	nt	nt
OCCC1CN(Cc2nc3c(s2)CCCC3)CCN1CCc1ccccc1 (stereo not drawn)	99.1	101.5	99.0	102.9	nt	nt	nt	nt	nt	nt
CC(CCc1ccccc1)NC(=O)C1CCN(S(=O)(=O)N2CCOCC2)CC1 (stereo not drawn)	180.1*[activator]	165.1	159.8*[activator]	166.9*[activator]	1.8	100.8	97.3	99.8	100.4	98.7
CS(=O)(=O)N1CCN(c2ccccc2F)CC1	98.0	82.8	97.2	93.3	nt	nt	nt	nt	nt	nt
CCN(CC)CC(=O)n1c2c(c3ccccc31)CCCC2	81.1	-99.6*	71.2	78.1	-0.2	101.0	101.8	104.9	99.8	91.7	RGS4-Gao HTS=81.1*
CC(C)CNC(=O)c1ccccc1SCC(=O)NC12CC3CC(CC(C3)C1)C2	77.7	23.3*	68.4	79.1	0.2	98.5	109.1	104.7	104.2	137.4	RGS4-Gao HTS=77.7*
Cc1cc(N2CCN(C(c3ccccc3)c3ccccc3)CC2)n2ncnc2n1	nt	nt	nt	nt	-0.3	98.2	85.5	91.2	89.8	74.6
Cc1ccc(Cl)cc1N(CC(=O)NC1CCCCC1)S(C)(=O)=O	180.2*[activator]	i	246.7*[activator]	197.2*[activator]	-2.3	102.6	107.8	104.4	102.0	106.5
O=C(Nc1ccc2c(c1)OCO2)N1CCN(c2ccccc2Cl)CC1	103.2	99.7	100.0	99.0	nt	nt	nt	nt	nt	nt
Nc1nc(-c2ccccc2)[nH]c(=O)c1N	116.5	240.6	137.6	113.8	0.6	100.4	98.4	99.4	98.8	87.0
NNC(=O)CN1CCN(c2ncc(C(F)(F)F)cc2Cl)CC1	101.3	102.2	101.8	99.5	nt	nt	nt	nt	nt	nt
COCC(=O)NC1(c2nnnn2CCOC(=O)Nc2ccc(Cl)cc2)CCCCC1	116.0	98.1	100.9	255.3*[activator]	0.4	107.7	114.7	109.5	110.1	106.4	RGS4-Gao HTS=116.0*
Cc1c(NC(=O)COC(=O)c2ccccc2Cl)c(=O)n(-c2ccccc2)n1C	96.8	104.1	105.1	99.9	nt	nt	nt	nt	nt	nt
CC1(C(=O)NCc2cc(F)cc(C(F)(F)F)c2)C=CC2(CCCCC2)N1C(=O)c1ccccc1 (stereo not drawn)	97.8	94.9	97.9	101.1	nt	nt	nt	nt	nt	nt
CCOC(=O)C1CCCN(C2CC(=O)N(c3ccccc3)C2=O)C1 (stereo not drawn)	94.2	95.6	95.4	86.2	nt	nt	nt	nt	nt	nt
COCC(=O)N(C)C1(c2nnnn2CCOC(=O)Nc2ccc(Cl)cc2)CCCCC1	99.3	102.8	103.6	?	nt	nt	nt	nt	nt	nt

High-throughput results deposited in PubChem BioAssay by NMMLSC.
